Measured values reported in PubChem BioAssay.
Active and inactive are the calls of the source.

Key:
Albumin (Bos taurus) = Albumin (Bos taurus) (UniProt P02769); assay: compounds binding labelled BSA control protein – biochemical, small-molecule microarray, Alexa647 label, 635/667 nm fluorescence, artefact control for SMM control protein annotation, profiling panel (AID 1118); conditions: BSA-A647 binding, fluorescence 635 nm, higher = more signal;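 further: score merges 667 nm emission intensity and signal-to-noise per printed compound spot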
[1] = probe aXIP binding to arrayed compounds – biochemical, NeuroSMM set, 635/667 nm fluorescence, primary screen (AID 1119); conditions: small-molecule microarray, higher = more signal, called active from +8 up or from −8 down;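 further: probe is the protein aXip251-270 applied at 1 µg/mL to compound-printed slides; binding of probe to printed compounds measured as 667 nm fluorescence plus signal to noise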
[2] = probe aNOTCH3 binding on compound microarray – biochemical, small-molecule microarray, 635/667 nm fluorescence, primary screen (AID 1120); conditions: higher = more signal;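 further: probe is a biotin-tagged antibody raised against NOTCH3 rather than NOTCH3 protein; score merges spot fluorescence near 667 nm with spot signal to noise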
[3] = probe aNOTCH2 binding on compound microarray – biochemical, small-molecule microarray, 635/667 nm fluorescence, primary screen (AID 1121); conditions: higher = more signal;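 further: score merges feature fluorescence read at 667 nm with its signal to noise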
[4] = target: Carbonic anhydrase 2 (Homo sapiens) (UniProt P00918); assay: compounds binding carbonic anhydrase 2 – biochemical, small-molecule microarray, Alexa647-labelled CAII, profiling panel (AID 1122); conditions: CAII-A647 binding fluorescence, higher = more signal
[5] = COS7 lysate on small-molecule microarray, probe aHis, 635 nm (AID 1123); conditions: COS7 cell lysate, fluorescence, higher = more signal;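 further: z-score combines 667nm fluorescence intensity with signal-to-noise per printed compound spot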
[6] = probe aLAP1 signal on lysate-treated microarray – cell lysate, small-molecule microarray, COS7 lysate, primary screen (AID 1124); conditions: probe aLAP1, fluorescence, higher = more signal;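 further: lysate comes from COS7 cells expressing LAP1 and is applied at 0.3 µg/mL; score merges spot fluorescence near 667 nm with signal-to-noise over triplicate slides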
Sam68 (KHDRBS1) = assay: compounds binding KHDRBS1 protein – biochemical, small-molecule microarray, 635 nm fluorescence, primary screen (AID 1125); conditions: higher = more signal;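 further: score merges 667 nm channel intensity with signal to noise over triplicate slides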
[7] = tested on: Chordin-like protein 2 (CHRDL2); assay: compounds binding chordin-like 2 – biochemical, small-molecule microarray, 635 nm fluorescence, primary screen (AID 1126); conditions: fluorescence 635 nm, higher = more signal;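 further: printed compound slides probed with Chrdl2 protein at 4 µg/mL for 1 h at 4 C; score merges 667 nm emission intensity with signal to noise over three replicate slides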
[8] = target: Concanavalin-A (Canavalia ensiformis) (UniProt P02866); assay: compounds binding concanavalin A lectin – biochemical, small-molecule microarray, Alexa647 label, 635 nm, artefact control for SMM control protein annotation, primary screen (AID 1127); conditions: ConA-A647 binding fluorescence, higher = more signal;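 further: z combines 667 nm emission intensity with signal-to-noise across three replicate slides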
Chain of Concanavalin-A (Canavalia ensiformis) (P02866 whole entry, looked up): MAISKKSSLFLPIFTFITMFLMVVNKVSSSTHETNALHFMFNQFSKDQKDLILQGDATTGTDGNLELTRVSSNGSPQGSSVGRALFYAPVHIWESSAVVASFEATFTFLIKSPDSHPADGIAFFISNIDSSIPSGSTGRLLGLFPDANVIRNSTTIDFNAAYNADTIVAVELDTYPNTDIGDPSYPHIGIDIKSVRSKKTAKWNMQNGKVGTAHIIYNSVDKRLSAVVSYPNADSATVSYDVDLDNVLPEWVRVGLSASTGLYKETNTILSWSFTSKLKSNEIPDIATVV

Chain of Albumin (Bos taurus) (P02769 whole entry, looked up): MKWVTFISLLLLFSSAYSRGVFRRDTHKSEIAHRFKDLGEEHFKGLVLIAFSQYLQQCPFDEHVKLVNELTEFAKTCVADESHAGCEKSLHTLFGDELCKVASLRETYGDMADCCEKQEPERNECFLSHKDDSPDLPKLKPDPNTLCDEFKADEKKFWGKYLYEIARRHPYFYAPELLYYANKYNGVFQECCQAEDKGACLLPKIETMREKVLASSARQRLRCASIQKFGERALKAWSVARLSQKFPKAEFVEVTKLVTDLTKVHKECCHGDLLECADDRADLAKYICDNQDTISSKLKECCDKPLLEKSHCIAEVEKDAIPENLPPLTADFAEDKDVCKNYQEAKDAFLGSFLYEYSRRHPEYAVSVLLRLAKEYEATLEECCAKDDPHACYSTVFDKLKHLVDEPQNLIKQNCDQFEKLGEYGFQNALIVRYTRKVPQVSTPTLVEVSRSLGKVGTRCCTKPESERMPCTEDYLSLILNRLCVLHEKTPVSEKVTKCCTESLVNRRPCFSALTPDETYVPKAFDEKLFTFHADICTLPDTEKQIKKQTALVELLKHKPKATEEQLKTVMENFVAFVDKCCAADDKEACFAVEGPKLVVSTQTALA

| SMILES | composite z-score (Albumin (Bos taurus)) | composite Z-score [1] | composite z-score [2] | composite z-score [3] | composite z-score [4] | composite z-score [5] | composite z-score [6] | composite z-score (Sam68 (KHDRBS1)) | composite z-score [7] | composite z-score [8] |
| --- | --- | --- | --- | --- | --- | --- | --- | --- | --- | --- |
| Cc1ccc(S[C@]2(C(=O)NC3CC3)CC(=O)N(C3Cc4ccccc4C3)[C@@H]2c2ccc(CO)cc2I)cc1 | -0.15 | -0.216 (inactive) | -0.283 | -0.121 | 0.535 | 0.897 | 1.68 | -0.5 | -0.486 | 0.0714 |
| COC(=O)[C@@]1(Cc2ccc(F)cc2)[C@H]2c3cc(C(=O)N4CCCC4)n(CCSCCO)c3C[C@H]2CN1C(=O)c1ccccc1 | 0.855 | -0.338 (inactive) | 0.241 | 0.231 | 0.839 | 3.25 | 0.258 | 0.644 | -0.562 | 0.532 |
| C=C(COC)/C(=C/C[C@@H](OC(C)=O)c1cccc(OCCO)c1)c1cnc2ccccc2c1 | 0.238 | -0.365 (inactive) | 0.0916 | -0.084 | 0.98 | 1.12 | 0.0842 | 0.965 | 1.42 | 0.877 |
| COC(=O)[C@@]1(Cc2ccc(F)cc2)[C@H]2c3cc(C(=O)N4CCCC4)n(Cc4ccc(OC(F)(F)F)cc4)c3C[C@H]2CN1C(=O)c1ccccc1 | 0.435 | -0.328 (inactive) | 0.0026 | -0.0108 | 0.861 | 1.96 | 0.32 | -0.701 | -0.0979 | -0.484 |
| CC1C2C(CCCO)=CC(C3C(=O)N(C(N)=O)C(=O)C23)N1Cc1cccc(OC(F)(F)F)c1 (stereo not given) | 1 | 0.649 (inactive) | -0.068 | -0.114 | 0.699 | 1.22 | 0.147 | 1.33 | 0.0627 | -0.0715 |
| COc1c(C)cc(-c2cc3c(c(CCc4ccccc4)n2)[Si](C(C)C)(C(C)C)O[C@H]3c2ccccc2)cc1C | -0.0598 | 0.123 (inactive) | -0.0728 | -0.14 | -0.121 | 0.463 | -0.153 | -0.423 | -0.2 | 0.398 |
| COC(=O)[C@]1(Cc2ccccc2N=[N+]=[N-])N=C(c2ccc(OCCCO)cc2)O[C@@H]1c1ccccc1CN=[N+]=[N-] | -0.836 | 0.636 (inactive) | 0.169 | -0.0439 | 0.483 | 1.36 | -0.0388 | 1.27 | 0.232 | 0.844 |
| COc1ccc(C(=O)Nc2ccc(CN3C(=O)[C@@]4(O[C@@H](CC(=O)N(CCO)Cc5ccccc5)[C@H]([Si](C)(C)c5ccc(OC)cc5)[C@H]4C)c4ccccc43)cc2)cc1 | 0.469 | 0.226 (inactive) | -0.222 | -0.172 | 0.294 | 0.678 | -0.294 | 0.0422 | 1.01 | 1.1 |
| C=C1C(=O)C=C2CN(C(=O)c3ccccc3)[C@@](Cc3ccc(F)cc3)(C(=O)OC)[C@@H]12 | 1.03 | 0.114 (inactive) | 0.693 | 0.009 | 0.5 | 2.76 | 0.942 | 1.34 | -0.775 | 1.14 |
| O=C1O[C@H](c2ccccc2)[C@H](c2ccccc2)N2[C@H]1[C@@H](C(=O)O)[C@]1(C(=O)Nc3ccccc31)[C@H]2c1ccc(OCCO)cc1 | 1.03 | -0.617 (inactive) | 0.0576 | 0.024 | 0.749 | 1.79 | 0.59 | 1.16 | -0.192 | 0.864 |
| COC(=O)C(CC#Cc1ccc2c(c1)[C@]1(C(=O)N2)[C@H](C(N)=O)[C@H]2C(=O)O[C@H](c3ccccc3)[C@H](c3ccccc3)N2[C@@H]1c1ccccc1OCCO)C(=O)OC | 0.398 | -0.363 (inactive) | -0.248 | -0.124 | 0.434 | 2.34 | 0.782 | 1.13 | -0.0393 | 1.12 |
| C=CCNC(=O)[C@H]1[C@@H]2C(=O)O[C@@H](c3ccccc3)[C@@H](c3ccccc3)N2[C@@H](c2ccc(O)cc2)[C@]12C(=O)Nc1ccc(C#CCC(C(=O)OC)C(=O)OC)cc12 | 0.0574 | -0.209 (inactive) | -0.217 | 0.0098 | 0.649 | 1.23 | 0.877 | 0.421 | 0.952 | -0.273 |
| COc1ccc([Si](C)(C)[C@H]2[C@H](CC(=O)N(CCO)Cc3ccccc3)O[C@@]3(C(=O)N(Cc4ccc(N5C(=O)c6cccc7cccc5c67)cc4)c4ccccc43)[C@@H]2C)cc1 | 0.0079 | 0.0959 (inactive) | 0.376 | -0.0928 | 0.593 | 1.52 | 0.801 | 0.747 | 0.71 | 1.16 |
| O=C1OC[C@@H](c2ccccc2)n2cc(/C=C/c3ccccc3)cc21 | -0.456 | 0.597 (inactive) | -0.189 | -0.149 | 0.43 | 0.163 | -0.475 | -1.14 | -0.701 | 0.51 |
| COc1c(C)cc(-c2nc(-c3ccccc3)c3c(c2C)CO[Si]3(C(C)C)C(C)C)cc1C | -0.116 | 0.257 (inactive) | 0.178 | -0.0048 | -0.0127 | 0.275 | -0.314 | 0.214 | 0.264 | -0.53 |
| CC(C)[Si]1(C(C)C)OCc2cc(-c3ccc(-c4ccc(Cl)c(Cl)c4)o3)nc(-c3ccc(Oc4ccccc4)cc3)c21 | -0.753 | -1.23 (inactive) | -0.292 | -0.197 | -0.554 | -0.558 | -0.397 | -1.08 | -1.24 | -1.08 |
| [N-]=[N+]=NCc1ccccc1C[C@]1(C(=O)N2CCCCC2)COC(c2ccc(OCCCO)cc2)=N1 | 0.744 | -0.838 (inactive) | -0.159 | -0.242 | 0.375 | 1.58 | -0.44 | 1.24 | 0.0846 | 0.984 |
| C[C@]1(C(=O)NC2CC2)c2ccccc2C(=O)N(Cc2cc(F)cc(C(F)(F)F)c2)[C@H]1c1ccc(CO)cc1 | -0.1 | 0.004 (inactive) | -0.368 | -0.164 | 0.759 | 2.23 | 0.522 | -0.0456 | -1.61 | -0.0372 |
| CCCCC(=C=CC[C@@H](O)c1ccccc1OCCO)C[C@@H](O)c1ccccn1 | 0.043 | 0.504 (inactive) | -0.0077 | -0.197 | 0.678 | 0.522 | 0.137 | 0.81 | 0.179 | 0.287 |
| O=C(O)C1=CC[C@H]2C(=O)N(c3ccccc3)C(=O)[C@@H]12 | 0.342 | 0.277 (inactive) | 0.21 | -0.0216 | 0.425 | 1.33 | 0.453 | 1.31 | -0.0125 | 1.02 |
| CC1C2C(CCCO)=CC(C3C(=O)N(C)C(=O)C23)N1Cc1cccc(OC(F)(F)F)c1 (stereo not given) | 1 | -0.0186 (inactive) | 0.126 | 0.0083 | 0.854 | 2.43 | 0.267 | 1.29 | -0.262 | 0.96 |
| C=CC[C@]1(C(=O)NCCN2CCOCC2)N=C(c2ccc(OCCCO)cc2)O[C@H]1c1ccccc1 | -0.051 | 0.0999 (inactive) | 0.0813 | 0.0564 | 0.703 | 1.51 | 0.601 | 1.18 | 0.708 | 0.469 |
| CCOC(=O)C[C@H]1[C@H](OC(=O)c2ccccc2-c2ccccc2)[C@@H](NC(=O)CC(C)C)c2cc(OCCCO)ccc2N1C(=O)c1ccccc1 | 0.079 | 0.305 (inactive) | -0.0406 | -0.0698 | 0.742 | 0.429 | -0.161 | 0.207 | 0.389 | 0.125 |
| COc1ccc([Si](C)(C)[C@H]2[C@H](CC(=O)N(CCO)Cc3ccccc3)O[C@@]3(C(=O)N(c4ccccc4)c4ccccc43)[C@@H]2C)cc1 | 0.504 | 0.308 (inactive) | 0.123 | -0.117 | 0.34 | 0.66 | 0.264 | 1.2 | 1.19 | 1.06 |
| C=CCOC(=O)[C@H]1[C@@H]2C(=O)O[C@@H](c3ccccc3)[C@@H](c3ccccc3)N2[C@@H](c2ccc(OCCOC(=O)[C@H]3C[C@H]4C(=O)NCC(=O)N4[C@H]3c3ccc(O)cc3)cc2)[C@]12C(=O)Nc1ccccc12 | -0.501 | 1.19 (inactive) | 0.948 | -0.0631 | 0.6 | 1.67 | 0.96 | 1.29 | 0.815 | 1.18 |
| CCCCN1CC=CC23O[C@@H]4C=CCCOC(=O)C4[C@H]2C(=O)N(CCO)[C@@H]3C1=O (stereo not given in full) | 0.0656 | -0.535 (inactive) | -0.246 | -0.109 | 0.79 | -1.36 | 1.94 | -0.33 | -0.418 | -0.0932 |
| O=C1O[C@@H](c2ccccc2)[C@@H](c2ccccc2)N2[C@@H](c3ccc(OCCO)cc3)[C@]3(C(=O)Nc4ccc(C#CC5=CCCCC5)cc43)[C@@H](C(=O)Nc3nc4ccccc4s3)[C@H]12 | -0.01 | 0.159 (inactive) | 0.674 | -0.42 | 0.303 | 1.14 | -0.142 | 1.28 | 0.163 | 1.07 |
